Inconclusive results are not listed. A call without a number means that no potency is given here. Activity calls are given as the source filed them. Unless noted, calls come from the whole dose curve; as a rule, active = well fitted curve in the direction sought with a large enough effect in the repeat runs; inconclusive = weak or mixed curves; inactive = no such curve, though single readings can be large; an effect the other way counts as inactive or inconclusive.
Key:
[1] = qHTS assay for small molecules that induce genotoxicity in human embryonic kidney cells expressing luciferase-tagged ATAD5 (AID 651632); note: nearly all actives have a fitted effect of over 15% in size
Method in brief: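 Cells were seeded at 2,000 per well, dosed with compound, and incubated 16 hr at 37C in 5% CO2. Luciferase activity was then quantified after a 30 min room-temperature incubation with Amplite.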

[2] = qHTS assay for small molecule agonists of the p53 signaling pathway - cell viability (AID 651633; calls by dose curve;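 note: p53RE-bla HCT reporter cells with a stable beta-lactamase p53 reporter; nearly all actives have a fitted effect of over 30% in size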)
Method in brief: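 p53RE-bla cells were treated with compound for 16 hours at 37 C. Cytotoxicity was then measured as CellTiter-Glo luminescence after 30 min at room temperature.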

[3] = qHTS assay for small molecules that induce genotoxicity in human embryonic kidney cells expressing luciferase-tagged ATAD5 - cell viability (AID 651634; calls by dose curve; note: nearly all actives have a fitted effect of over 25% in size)
Method in brief: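 Cells (HEK293T, luciferase-tagged ATAD5) are seeded at 2,000 per well, dosed with compound or DMSO vehicle, and incubated 15.5 hr at 37C and 5% CO2. CellTiter-Fluor is added for 30 min before fluorescence is measured.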

[4] = qHTS assay for small molecule disruptors of the mitochondrial membrane potential - cell viability (AID 720634; calls by dose curve;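 note: human HepG2 liver cancer cells; nearly all actives have a fitted effect of over 20% in size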)
Method in brief: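 Cytotoxicity was measured by ATP quantitation in HepG2 wells that had first been treated with compound for 1 hr and stained with m-MPI dye; CellTiter-Glo incubation was 30 min at room temperature.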

[5] = qHTS assay to test for compound auto fluorescence at 590 nm (red) in HepG2 cells (AID 720674)
Method in brief: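 Fluorescence at 590 nm emission following 540 nm excitation was recorded from HepG2 wells one hour after compound transfer, with DMSO-only wells as vehicle and Rose Bengal sodium equivalency as the scale.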

[6] = qHTS assay to test for compound auto fluorescence at 535 nm (green) in HepG2 cells (AID 720675)
[7] = qHTS assay to test for compound auto fluorescence at 460 nm (blue) in HEK293 cells (AID 720678)
Method in brief: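 Intrinsic compound fluorescence is recorded in live HEK293 cultures after overnight incubation at 37C, 5% CO2, using excitation 405 nm and emission 460 nm. Values are referenced to triamterene.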

[8] = qHTS assay to test for compound auto fluorescence at 590 nm (red) in HEK293 cells (AID 720679)
Method in brief: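 Red autofluorescence, HEK293 cells: 2,000 cells/well; attach 4-5 hr 37C; add 23 nL cpd or DMSO; incubate o/n 37C 5% CO2; read Ex540/Em590; Rose Bengal sodium reference.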

[9] = qHTS assay to test for compound auto fluorescence at 535 nm (green) in HEK293 cells (AID 720680)
[10] = qHTS assay to test for compound auto fluorescence at 535 nm (green) in HEK293 cell free culture (AID 720682)
Method in brief: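 Compounds were pin-transferred into cell-free DMEM with 10% FBS, and green fluorescence was read at excitation 485 nm and emission 535 nm. Intensities were expressed as fluorescein-equivalent values.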

[11] = qHTS assay to test for compound auto fluorescence at 590 nm (red) in HEK293 cell free culture (AID 720683)
Method in brief: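 Cell-free wells of DMEM with 10% FBS received compound, and intrinsic fluorescence was read at excitation/emission 540/590 nm. Values expressed as equivalence to Rose Bengal sodium.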

[12] = qHTS assay to test for compound auto fluorescence at 590 nm (red) in HepG2 cell free culture (AID 720684)
Method in brief: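 Auto fluorescence equivalency versus Rose Bengal sodium, red channel Ex/Em 540/590 nm; compounds in cell-free MEM/10% FBS; DMSO vehicle control.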

[13] = qHTS assay to test for compound auto fluorescence at 460 nm (blue) in HepG2 cell free culture (AID 720685)
Method in brief: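 Cell-free plates of MEM plus 10% FBS received 23 nL compound or DMSO vehicle; blue-channel (405/460 nm) intensity scored against triamterene as reference fluorophore.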

[14] = qHTS assay to test for compound auto fluorescence at 535 nm (green) in HepG2 cell free culture (AID 720686)
[15] = qHTS assay to test for compound auto fluorescence at 460 nm (blue) in HepG2 cells (AID 720687)
Method in brief: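 HepG2 cells in MEM with 10% FBS, attached overnight at 37 C, were exposed to compound or DMSO for 1 hr at 37 C, 5% CO2. Blue fluorescence was read at 405/460 nm, with triamterene as reference fluorophore.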

[16] = target: Glucocorticoid receptor (Homo sapiens) (UniProt P04150); experiment: qHTS assay to identify small molecule agonists of the glucocorticoid receptor (GR) signaling pathway (AID 720691; active = well fitted activation curve with a large enough effect in the signal ratio in the repeat runs, not every such curve was filed as active; the % refers to the signal ratio; note: potency is the fitted concentration of half-maximal effect); settings: GR-bla HeLa, beta-lactamase reporter ratio, 18 h; activation: at 62.4 µM (top of the series)
Sequence of Glucocorticoid receptor (Homo sapiens) (P04150 whole entry, looked up): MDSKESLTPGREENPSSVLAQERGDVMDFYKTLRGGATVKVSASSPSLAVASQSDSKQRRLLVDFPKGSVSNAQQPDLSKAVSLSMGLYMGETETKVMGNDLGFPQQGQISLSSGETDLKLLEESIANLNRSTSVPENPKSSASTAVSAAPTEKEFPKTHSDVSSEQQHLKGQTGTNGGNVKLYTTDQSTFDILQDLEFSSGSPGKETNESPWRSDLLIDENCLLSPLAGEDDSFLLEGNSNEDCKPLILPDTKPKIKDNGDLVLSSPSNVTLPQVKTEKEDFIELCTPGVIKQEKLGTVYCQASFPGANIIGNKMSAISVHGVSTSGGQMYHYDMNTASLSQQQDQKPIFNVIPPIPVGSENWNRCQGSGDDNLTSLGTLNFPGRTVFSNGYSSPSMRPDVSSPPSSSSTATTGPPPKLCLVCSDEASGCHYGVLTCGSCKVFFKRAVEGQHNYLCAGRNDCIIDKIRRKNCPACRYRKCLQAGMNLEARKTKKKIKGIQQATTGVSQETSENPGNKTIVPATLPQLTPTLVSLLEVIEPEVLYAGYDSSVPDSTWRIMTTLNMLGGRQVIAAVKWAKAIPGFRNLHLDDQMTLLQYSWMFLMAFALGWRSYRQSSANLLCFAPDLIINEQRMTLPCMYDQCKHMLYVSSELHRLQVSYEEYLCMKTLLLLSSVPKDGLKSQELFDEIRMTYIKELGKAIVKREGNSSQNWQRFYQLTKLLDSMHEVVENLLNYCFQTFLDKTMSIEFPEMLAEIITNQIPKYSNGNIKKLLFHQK
Method in brief: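 Steps: seed GR-bla HeLa cells, incubate 4 h at 37 C/5% CO2; pin-transfer DMSO-dissolved compounds; incubate 18 h at 37 C; add LiveBLAzer B/G FRET substrate; after 2 h at room temperature, measure fluorescence.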

[17] = qHTS assay to test for compound auto fluorescence at 460 nm (blue) in HEK293 cell free culture (AID 720681)
Method in brief: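 Compounds were added to cell-free DMEM with 10% FBS and fluorescence read directly. The blue channel used 405 nm excitation and 460 nm emission, with triamterene as the reference fluorophore.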

[18] = qHTS assay for small molecule disruptors of the mitochondrial membrane potential (AID 720635); note: potency is the fitted concentration of half-maximal effect
Method in brief: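 HepG2 cells exposed to compound 1 hr at 37C, then Mito-MPS dye 30 min. Ratio read of aggregate (540/590 nm) versus monomer (490/535 nm) fluorescence.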

[19] = target: Glucocorticoid receptor (Homo sapiens) (UniProt P04150); experiment: qHTS assay to identify small molecule antagonists of the glucocorticoid receptor (GR) signaling pathway (AID 720692; active = well fitted inhibition curve with a large enough effect in the signal ratio in the repeat runs, not every such curve was filed as active; the % refers to the signal ratio)
Method in brief: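 Antagonism was scored as loss of dexamethasone-driven (5 nM final) reporter signal in HeLa cells bearing a glucocorticoid response element–beta-lactamase construct, after 18 h compound exposure at 37 C and 2 h FRET substrate loading.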

SMILES	Potency [1]	Potency [2]	Potency [3]	Potency [4]	Potency [5]	Potency [6]	Potency [7]	Potency [8]	Potency [9]	Potency [10]	Potency [11]	Potency [12]	outcome [13]	Potency [14]	outcome [15]	Potency [16]	Potency [17]	Potency [18]	Potency [19]
CC(C)CCC[C@@H](C)[C@H]1CC(=O)C2=C3CC[C@H]4C[C@@H](O)CC[C@]4(C)[C@H]3CC[C@@]21C	inactive	inactive	inactive	inactive	inactive	inactive	inactive	inactive	inactive	inactive	inactive	inactive	inactive	inactive	inactive	inactive			
C[C@H](N)C(=O)N[C@@H](C)P(=O)(O)O	inactive	inactive	inactive	inactive	inactive	inactive	inactive	inactive		inactive	inactive	inactive	inactive	inactive	inactive		inactive		
CN=C(NC)NCc1ccccc1	inactive	inactive	inactive		inactive	inactive	inactive	inactive	inactive	inactive	inactive	inactive	inactive	inactive	inactive	inactive	inactive	inactive	inactive
O=C(O)CC/C=C\CC[C@@H]1[C@@H](N2CCCCC2)[C@@H](O)C[C@@H]1OCc1ccc(-c2ccccc2)cc1	inactive	inactive	inactive	inactive	inactive	inactive	inactive	inactive	inactive	inactive	inactive		inactive	inactive	inactive	inactive			inactive
CCC(=O)O[C@]1(C(=O)CCl)[C@@H](C)C[C@H]2[C@@H]3C[C@H](F)C4=CC(=O)C=C[C@]4(C)[C@@]3(F)[C@@H](O)C[C@@]21C	inactive	inactive	inactive		inactive	inactive	inactive	inactive	inactive	inactive		inactive	inactive	inactive	inactive	0.0007 µM (active)	inactive	11.9 µM (active)	
COc1cc2c(cc1OC)CC(=O)N(CCCN(C)C[C@H]1Cc3cc(OC)c(OC)cc31)CC2	inactive	inactive	inactive	inactive	inactive	inactive	inactive	inactive	inactive	inactive	inactive	inactive	inactive	inactive	inactive	inactive			
NC(=O)C[C@@H](N)C(=O)O	inactive	inactive	inactive	inactive	inactive	inactive	inactive	inactive	inactive	inactive	inactive	inactive	inactive	inactive	inactive	inactive			inactive

Reference: PubChem BioAssay (Tox21)
